# High-throughput results from PubChem.
# Shown are actives, neighbours in structure and some others; about 19% of the full set was active somewhere.
# IL-1B inflam inh: qHTS for Inhibitors of Inflammasome Signaling: IL-1-beta AlphaLISA Primary Screen | THP-1 LPS/ATP IL-1B secretion, AlphaLISA, 16 h; stronger effect = lower value | activity change, % at 57.5 µM | 4.7% of 360,000 active | AID 743279, 2014; in the data active means activity change below about -50%; inconclusive means mostly about -30% to -49%
#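 THP-1 cells pretreated 1 hr with compounds (up to 57.5 uM final), then stimulated with LPS (250 ng/mL final) plus ATP (1.25 mM final); secreted IL-1B measured by AlphaLISA after 16 hr, decreased signal indicating inhibition.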
# HT1080 IDH1KD tx: qHTS for induction of synthetic lethality in tumor cells producing 2HG: qHTS for the HT-1080-IDH1KD cell line. Potency, µM (titrated, usually from 46.1 µM), for inactives: top-dose activity, negative = toxicity, actives largely listed as cytotoxic. 2% of 360,000 active. HT-1080 IDH1 knockdown viability, ATP luminescence, 48 h. AID 686971, 2013;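 further: potency means the concentration at half of the fitted maximal effect; 0% = DMSO wells and -100% = cell-free medium wells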
#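 Luminescent ATP read-out (CellTiter-Glo, 10 min at room temperature) after 48 h compound exposure at 37 °C gave viability of IDH1-knockdown HT-1080 cells. Activity was normalised to DMSO and cell-free wells, then fitted as concentration-response curves.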
# TDP1 cell CPT: qHTS for Inhibitors of human tyrosyl-DNA phosphodiesterase 1 (TDP1): qHTS in cells in presence of CPT. chicken DT40 Tdp1-/-;hTDP1 cells + 20 nM CPT, ATP luminescence, 48 h. Potency, µM (highest dose often 46.2 µM), for inactives: at the highest dose activity change, negative = growth inhibition, usual class: inhibitors. 12% of 420,000 active. AID 686979, 2013; further: potency means the concentration at half of the fitted maximal effect; nearly all actives have a fitted effect of over 55% in size
#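 Cell growth measured by CellTiter-Glo luminescence after a minimum 48 h, 37 C compound exposure with 20 nM CPT in Tdp1-knockout DT40 cells stably expressing hTDP1, seeded 400/well; qHTS titration format.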
# HT1080-NT tox: qHTS for induction of synthetic lethality in tumor cells producing 2HG: qHTS for the HT-1080-NT fibrosarcoma cell line; Potency, µM (highest dose often 46.1 µM), for the others: at the highest dose activity, negative = less viability, hits mostly cytotoxic; 1.6% of 360,000 active; HT-1080-NT fibrosarcoma viability, CellTiter-Glo ATP luminescence, 48 h;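 further: NT is the 2HG producing partner of a matched IDH1 knockdown line; potency means the concentration at half of the fitted maximal effect; 0% = DMSO-treated cells and -100% = media-only wells without cells; nearly all actives have a fitted effect of over 55% in size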
#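 Fibrosarcoma NT cells, 750 per well in 5% FBS RPMI, were exposed to compound for 48 hours. Viability: CellTiter-Glo luminescence.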
# ELG1 repair inh: qHTS screen for small molecules that inhibit ELG1-dependent DNA repair in human embryonic kidney (HEK293T) cells expressing luciferase-tagged ELG1; Potency, µM (titrated, usually from 46.1 µM), for the others: top-dose activity change, negative = inhibition, most hits filed as inhibitors; 2.3% of 330,000 active; AID 504467, 2011; HEK293T ELG1-luciferase reporter, luminescence, 16 h; DNA damage induced by 5-fluorouridine; further: potency means the concentration at half of the fitted maximal effect; nearly all actives have a fitted effect of over 55% in size
#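 In this reporter screen, reduction of luminescence relative to DMSO vehicle indicated activity. Compounds and 5-fluorouridine were added together to 2,000 cells per well, incubated for 16 hr at 37 °C, then developed with ONE-Glo.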
# TDP1 cell noCPT: qHTS for Inhibitors of human tyrosyl-DNA phosphodiesterase 1 (TDP1): qHTS in cells in absence of CPT; DT40 Tdp1-/- hTDP1 cells, no CPT, ATP luminescence, 48 h; Potency, µM (highest dose often 46.2 µM), for inactives: top-dose activity change, negative = growth inhibition, most hits filed as inhibitors; 15% of 420,000 active; further: potency means the concentration at half of the fitted maximal effect; nearly all actives have a fitted effect of over 55% in size
#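 No-CPT arm: Tdp1-/-;hTDP1 DT40 cells (400/well) plus compounds, incubated ≥48 hr at 37 °C. Readout CellTiter-Glo luminescence.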
# Numbers without * were called inactive; u = inconclusive; x = no result shown. Unless noted, the call rests on the fitted dose curve; in most records, active means well fitted curve in the direction sought with a large enough effect; inconclusive means small, poorly fitted or top-dose-only effect, or another doubt; inactive means no such curve, though single readings can be large; an effect the other way counts as inactive or inconclusive. Unless noted, on the % scale 0 is the no-effect control and ±100 the full control effect.
SMILES,IL-1B inflam inh,HT1080 IDH1KD tx,TDP1 cell CPT,HT1080-NT tox,ELG1 repair inh,TDP1 cell noCPT
Cc1ccc(C)c(CN2CCc3nnc(CNC(=O)c4cc(C)oc4C)n3CC2)c1,x,x,u,x,x,-20%
CCOc1ccc(C(=O)Nc2ccccc2C(=O)OCc2cc(=O)n3nc(C4CC4)sc3n2)cc1,x,x,1%,x,x,-1%
O=C(C1CCC(CNS(=O)(=O)c2ccc(Br)s2)CC1)N1CCN(c2ccc(F)cc2)CC1 (stereo not given),x,x,u,x,x,4.1µM*
Cc1ccc(CNC(=O)c2nn(C)c3c2CS(=O)(=O)c2ccccc2-3)cc1,-53*,3%,16µM*,26%,5%,u
CN(c1nnc(NC(=O)Nc2ccc(Br)cc2)s1)C1CCCCC1,x,x,u,x,x,15µM*
CCCOC(=O)c1ccc(Oc2cn[nH]c2-c2ccc(OCC(=O)NN)cc2O)cc1,-10,-15%,-28%,0%,18µM*,-7%
COc1cccc(-c2cc(C(=O)O)[nH]n2)c1,15,21%,9%,17%,15%,-4%
N#CCCN(C(=O)COC(=O)C1CCN(S(=O)(=O)c2ccccc2C(F)(F)F)CC1)c1ccccc1,-5,10%,6%,5%,x,19%
CCCCN1C(=O)C(=O)N(CC(=O)Nc2sc(CC)cc2C(=O)OCC)C1=O,14,11%,7%,13%,15%,-17%
Cc1c(C(=O)Nc2ccccc2)c2ccc(C(F)(F)F)cc2n1O,u,u,-9%,u,x,u
O=C(CCCCCn1c(=O)c2sccc2n(CC(=O)Nc2cc(C(F)(F)F)ccc2Cl)c1=O)NCc1ccccc1Cl,x,x,-27%,x,x,-28%
C/C(=N\NC(=O)Cc1ccc(Cl)cc1)c1ccccc1O,74,5.2µM*,u,u,-1%,0.16µM*
O=C(O)C1CCCN1 (stereo not given),x,x,7%,x,x,4%
CCCCc1ccc(NC(=O)c2ccc(=O)n(Cc3cccc(C)c3)c2)cc1,x,x,u,x,x,18µM*
CCOC(=O)[C@@H]1[C@H]2COc3ccccc3[C@H]2N2C(=O)N(c3ccc(C(F)(F)F)cc3)C(=O)[C@]12C,-22,-4%,18µM*,-3%,6%,15µM*
CCc1ccc(OCc2nc(-c3ccc(OC)cc3)no2)c(Br)c1,x,x,-12%,x,x,u
CCOC(=O)c1sc(N=NC2=C(O)CC(C)(C)CC2=O)c(C(=O)OCC)c1C,2,24%,u,12%,-7%,15µM*
CN(Cc1cnc2nc(N)nc(N)c2n1)c1ccc(C(=O)NC(CCC(=O)O)C(=O)O)cc1C(F)(F)F (stereo not given),0,0.15µM*,0.029µM*,u,x,0.18µM*
CCCNC(=O)C1(C)CCCN(Cc2ccccc2C#N)C1 (stereo not given),12,16%,u,8%,x,u
Cc1cc(NC(=O)CSC2=Nc3ccccc3C3=NC(Cc4ccccc4)C(=O)N23)n[nH]1 (stereo not given),-19,13%,-11%,1%,-10%,-21%
COc1ccc(C(=O)N2CCCCC2CCN2CCOCC2)cc1 (stereo not given),x,x,-20%,x,x,-11%
COc1ccc(NC(=O)c2cccc(NC(=O)c3ccccc3)c2)cc1,u,-20%,-35%,-5%,23%,u
O=C(CCc1nc2ccccc2c(=O)[nH]1)NCCN1C(=O)S/C(=C\c2ccccc2Cl)C1=O,-13,1%,u,-2%,-12%,u
COc1cc(SC)ccc1C(=O)Nc1cccc(S(=O)(=O)NC2=NCCCCC2)c1,-13,-5%,21µM*,-13%,u,u
C[C@H]1O[C@H](C2CCCC2)CC2=C1C(=O)OC(C)(C)O2,10,0%,-1%,21%,x,-20%
SMILES,IL-1B inflam inh,HT1080 IDH1KD tx,TDP1 cell CPT,HT1080-NT tox,ELG1 repair inh,TDP1 cell noCPT
O=C(/C=C/c1ccc(F)cc1)N1CC[C@@]2(O)CCCC[C@H]2C1,-10,2%,3%,22%,9%,-4%
c1ccc(CNc2cc(-c3ccoc3)ncn2)cc1,x,x,0%,x,x,-8%
COc1ccc(S(=O)(=O)N2CCC3(CC2)OCCN3S(=O)(=O)c2c(C)cc(C)cc2C)cc1,-5,-11%,13µM*,-2%,-15%,8.2µM*
CC1Cc2cc(S(=O)(=O)NCCc3ccccc3)ccc2N1C(=O)C1CC1 (stereo not given),-2,-13%,15µM*,-2%,4%,15µM*
CCCc1ccc(-c2cc(C(=O)NCCc3ccc(S(N)(=O)=O)cc3)c3ccccc3n2)cc1,u,u,15µM*,u,u,12µM*
COc1ccc(N2CCN(S(=O)(=O)c3c(C)nc4sccn4c3=O)CC2)cc1,-1,2%,-13%,2%,-6%,-30%
O=C(Oc1csc(=S)n1C(=O)c1ccccc1)c1ccccc1,0,2%,u,2%,6%,u
